GLP-1R agonist: qHTS of GLP-1 Receptor Agonists; AID 624172, 2012; Glucagon-like peptide 1 receptor (Homo sapiens), P43220; 380,000 tested, 0.007% active; HEK293 GLP-1R CRE-luciferase, luminescence, 4-6 h; cells express a hypersensitive GLP-1R form; Potency, µM (series often up to 45.6 µM), inactives show at the top dose activation, usual class: activators; note: % of control where 0% means no effect
Target sequence (P43220 whole entry, looked up): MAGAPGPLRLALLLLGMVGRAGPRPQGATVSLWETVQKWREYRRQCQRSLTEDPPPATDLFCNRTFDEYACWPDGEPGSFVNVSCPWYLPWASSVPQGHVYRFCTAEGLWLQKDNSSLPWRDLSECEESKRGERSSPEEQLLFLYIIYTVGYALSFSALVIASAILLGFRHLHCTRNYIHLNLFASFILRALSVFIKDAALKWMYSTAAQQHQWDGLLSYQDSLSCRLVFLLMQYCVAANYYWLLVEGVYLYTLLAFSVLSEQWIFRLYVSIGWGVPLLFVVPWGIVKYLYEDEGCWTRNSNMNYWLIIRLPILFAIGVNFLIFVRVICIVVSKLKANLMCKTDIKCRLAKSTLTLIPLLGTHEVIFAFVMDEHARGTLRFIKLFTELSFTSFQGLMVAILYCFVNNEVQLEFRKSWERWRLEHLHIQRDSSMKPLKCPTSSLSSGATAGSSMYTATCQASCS
PTHR1 ag: qHTS for PTHR1 Agonists: Primary Screen. Potency, µM (titrated, usually from 115 µM), for the others: top-dose activation, usual class: activators. 410,000 tested, 0.075% active. Parathyroid hormone/parathyroid hormone-related peptide receptor (Homo sapiens), Q03431. AID 743266, 2014. HEK293 GP2 PTHR1 cells, GloSensor cAMP luminescence, 1 h; note: nearly all actives have a fitted effect of over 55% in size
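HEK-293-derived GP2 cells expressing PTHR1 and a GloSensor cAMP reporter, 3,000/well, plated overnight, given luciferin plus IBMX (each 0.5 mM as added) for 1 h at 37 °C, then compound for 1 h at 37 °C. Luminescence was read after 15 min at room temperature.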
RGS4 inhibitor: Inhibitors of Regulator of G Protein Signaling (RGS) 4: qHTS. Regulator of G-protein signaling 4 (Homo sapiens), P49798. Potency, µM (series often up to 114 µM), without a hit: at the top dose activity change, negative = inhibition, most hits filed as inhibitors. Transcreener GDP fluorescence polarization, RGS4-accelerated GTP hydrolysis. 390,000 tested, 0.039% active. AID 504845, 2011; note: % is set by controls: 0 for no effect and ±100 for the full control effect; nearly all actives have a fitted effect of over 75% in size
Target sequence (P49798 whole entry, looked up): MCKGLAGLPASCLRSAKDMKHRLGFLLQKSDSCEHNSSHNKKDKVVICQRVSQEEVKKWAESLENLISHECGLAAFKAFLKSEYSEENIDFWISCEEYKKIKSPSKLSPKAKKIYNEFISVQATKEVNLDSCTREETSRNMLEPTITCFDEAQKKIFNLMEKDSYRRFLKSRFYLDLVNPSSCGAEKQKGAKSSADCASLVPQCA
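MLSMR compounds (23 nl, pin-transferred) preincubated 10 min at room temperature with a 500nM (2x) first reagent, then RGS4 at 900nM (2x) plus Transcreener GDP mix added; fluorescence polarization (620/688 nm) read before and after 90 min at 30 °C.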
GLP1R inv ag: qHTS of GLP-1 Receptor Inverse Agonists (Inhibition Mode). Glucagon-like peptide 1 receptor (Homo sapiens), P43220. HEK293 GLP-1R CRE-luciferase, luminescence, 24 h; GLP-1R form is constitutively active. Potency, µM (highest dose often 38.3 µM), for the others: at the highest dose activity change, negative = inhibition, usual class: inhibitors. 410,000 tested, 1.6% active. AID 624417, 2012; note: % is set by controls: 0 for no effect and ±100 for the full control effect; nearly all actives have a fitted effect of over 55% in size
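Stable HEK293 clone (constitutively active GLP-1R + cAMP-response luciferase); 200 cells/uL plated, 12 h pre-culture, compound 24 hr, 37 deg C/5% CO2; detection reagent 12 min RT; luminescence.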
GLP1R cytotox: qHTS of GLP-1 Receptor Inverse Agonists: Cytotox Screen. HEK293 cAMP-luciferase reporter cells, luminescence, 24 h. Potency, µM (highest dose often 38.3 µM), for inactives: top-dose activity change, negative = inhibition, hits mostly inhibitors. 410,000 tested, 0.13% active. AID 624418, 2012;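 note: loss of luciferase light is scored as toxicity; % is set by controls: 0 for no effect and ±100 for the full control effect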
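1536-well qHTS counterscreen of the MLSMR; 200 cells/uL, 12 h pre-incubation, 23 nL cpd, 24 h at 37 deg C 5% CO2, luciferase detection reagent, 12 min RT, luminescence. Inhibition = undesired.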
Starred values were filed as active, the others as inactive; i = inactive; ? = inconclusive; . = no result given; ! = not confirmed by another sample; [ ] = another dose, or the depositor's remark. Rows were chosen to be rich in hits. Some 1.7% of all compounds tested hit in one or more screens of this group. Calls come from the whole dose curve; as a rule, active = well fitted curve in the direction sought with a large enough effect; inconclusive = small, poorly fitted or top-dose-only effect, or another doubt; inactive = no such curve, though single readings can be large; an effect the other way counts as inactive or inconclusive. Potency is the fitted concentration of half-maximal effect.

SMILES	GLP-1R agonist	PTHR1 ag	RGS4 inhibitor	GLP1R inv ag	GLP1R cytotox
CCOC(=O)c1sc(NC(=O)Nc2ccccc2Cl)cc1C	-14.8%	-17.4%	-16.4%	7.94µM*	?
COc1ccc(C(=O)Nc2nc3ccccc3[nH]2)cc1	-4.7%	-32.0%	8.9%	?	?
COc1ccc(S(=O)(=O)Nc2ccc(C)c(S(=O)(=O)N3CCOCC3)c2)cc1[N+](=O)[O-]	7.0%	i	35.9%	-0.8%	-9.1%
O=C(Nc1ccccc1C(=O)N1CCCCC1)c1nsc2ccccc12	.	i	-26.4%	-3.3%	-7.1%
Cc1c(C(=O)N(C)C)sc2c1c(=O)n(-c1ccc(Cl)cc1)c(=O)n2CC(=O)C(C)(C)C	.	-17.8%	5.4%	6.4%	-1.3%
CCCCOc1ccc(C(=O)NCCS(=O)(=O)N2CCN(c3ccc(F)cc3)CC2)cc1	.	i	6.2%	0.2%	-3.5%
CCOC(=O)c1nc(C)nc(Sc2n[nH]c(-c3cc(Cl)cc(Cl)c3)n2)c1C	0.0%	-28.4%	8.4%	19.4%	-2.1%
COc1ccc(CNC(=O)CS(=O)(=O)c2cccc3nsnc23)cc1	-4.7%	2.9%	6.2%	0.2%	2.2%
COc1ccc(NC(=O)/C(Cl)=C(/Cl)S(=O)Cc2ccccc2)cn1 (stereo not given)	-23.9%	i	?	-7.3%	2.82µM*
Cc1csc(NC(=O)c2ccccc2)n1	1.2%	-35.8%	1.1%	-12.8%	0.9%
Cc1c(C(=O)OCC(=O)N2CCCC(C)C2)oc2ccccc12 (stereo not given)	15.7%	i	-9.1%	10µM*	10.5%
O=C(CNc1cccc(C(F)(F)F)c1)Nc1cccc(S(=O)(=O)N2CCCC2)c1	11.1%	-48.5%	3.7%	2.51µM*	7.7%
COc1cccc(CNC(=O)c2cccnc2Sc2ccccc2)c1	?	i	11.0%	134.9%	-8.2%
CCCCc1ccc(NC(=O)C2CCCC2)cc1	17.1%	-21.7%	21.3%	10µM*	-6.7%
CCN(CC)c1ccc(NC(=O)CN(C)Cc2cccs2)cc1	13.9%	i	10.0%	11.2µM*	-1.5%
CCN(CC)CC(=O)Nc1ccc2c(c1)N(C(=O)CN(CC)CC)c1ccccc1CC2	20.5%	i	-9.5%	38.6%	3.98µM*
O=C(NC(c1ccc(F)cc1)c1ccc2ccccc2n1)C1CCN(CCOc2ccc(Cl)cc2Cl)CC1 (stereo not given)	-5.9%	i	.	?	11.2µM*
CCN(CC)P(=O)(Nc1cccc(C(F)(F)F)c1)c1ccc(N(C)C)cc1NC(=O)c1ccco1 (stereo not given)	-5.4%	3.5%	-7.1%	2.51µM*	-8.4%
COc1ccc(-c2nc(CSc3nncn4c3cc3oc(C)cc34)c(C)o2)cc1	.	-7.1%	-38.7%	8.5%	-8.2%
Cc1ccc(C)c(S(=O)(=O)NCc2ccc(C(=O)N3CCN(C)CC3)cc2)c1	-9.8%	i	31.6%	2.8%	14.1%
Cc1onc(-c2ccccc2Cl)c1C(=O)NCc1ccccc1F	-0.5%	-10.0%	20.0%	-28.7%	-4.7%
COc1ccc(C(CCNCc2ccc(N(C)C)cc2)c2ccccc2OC)cc1 (stereo not given)	14.7%	-19.9%	9.2%	10µM*	?
Cc1ccccc1C(=O)N1CCC(C(=O)Nc2nc3ccc(F)cc3s2)CC1	-7.0%	-35.1%	22.1%	10µM*	-5.1%
O=C1c2ccccc2NC(c2ccc(Cl)cc2Cl)N1Cc1ccccc1 (stereo not given)	-15.4%	-3.2%	-7.5%	7.08µM*	-13.9%
CCOC(=O)c1ccc(NC(=S)Nc2ccccn2)cc1	0.6%	1.8%[57.5 µM]	-21.8%	?	5.62µM*
SMILES	GLP-1R agonist	PTHR1 ag	RGS4 inhibitor	GLP1R inv ag	GLP1R cytotox
O=C(/C=C/c1ccccc1Cl)N1CCC(c2nc3ccccc3o2)CC1	.	-24.1%	5.1%	4.8%	0.8%
S=C(Nc1ccc(Nc2ccccc2)cc1)Nc1ccccn1	13.5%	-31.4%	-35.6%	2.24µM*	?
CCN1CCN(Cc2ccc(NC(=O)c3cc(NC(=O)c4cnnc5ccccc45)cc(OC)c3)cc2C(F)(F)F)CC1	1.8%	-10.3%	-2.1%	8.91µM*!	?
Cc1[nH]c2ccccc2c1/C=N/NC(=O)c1cccc([N+](=O)[O-])c1	6.2%	-61.6%	-36.2%	-30.0%	20.7%
Cc1ccc(S(=O)(=O)N(C)CC(=O)NCC(c2ccco2)N(C)C)cc1 (stereo not given)	1.4%	i	-4.7%	-22.1%	-2.8%
Cc1ccccc1NC(=O)Cn1c(=O)n(CCC(=O)N2CCc3ccccc3C2)c(=O)c2ccccc21	1.8%	i	-3.2%	6.4%	5.2%
CCCNC(=O)C1(C)CCCN(Cc2cccc3ccccc23)C1 (stereo not given)	7.9%	i	.	10µM*	-8.0%
COc1ccccc1NC(=O)CN1C(=O)CC(c2ccc(C)c(C)c2)=Nc2ccccc21	.	-11.6%	-0.8%	10µM*	-11.2%
CC(NC(=S)Nc1ccccc1Cl)C(c1ccccc1)N1CCOCC1 (stereo not given)	1.8%	-12.8%	13.6%	?	10µM*
O=C(Nc1ccc(Cn2cccn2)cc1)c1ccc(COc2ccc(Br)cc2)cc1	-6.9%	-8.3%	-2.6%	4.3%	4.8%
CCc1ccc(NC(=O)C(CC)n2c(=O)c(-c3ccccc3NC(C)=O)nc3ccccc32)cc1 (stereo not given)	.	i	14.7%	11.2µM*	-23.0%
CC(=O)c1cccc(NC(=O)NCCc2ccc(Cl)cc2)c1	-2.0%	i	11.9%	?	-10.7%
Cc1ccc(OCCCCCN2CCOCC2)cc1	1.0%	i	-9.6%	6.2%	7.1%
N/C(=N\OC(=O)/C=C/c1ccccc1)c1ccc(Cl)cc1	10.8%	-4.9%	-3.1%	5.1%	11.2µM*
COc1ccccc1NS(=O)(=O)c1cc(C(=O)N2CCN(C/C=C/c3ccccc3)CC2)ccc1C	-0.8%	-5.6%	-17.9%	10µM*	-11.1%
CNc1ncnc2sc(-c3ccccc3)cc12	?	-23.8%	-14.0%	-12.3%[0.307 µM]	7.8%[0.307 µM]
CCCCc1nn2c(=O)cc(COC(=O)c3ccc(NC(=O)c4ccccc4Cl)cc3)nc2s1	.	i	4.9%	-20.0%	1.1%
Cc1ccc(NC(=O)CN(C)C(=O)c2cccc(S(=O)(=O)N3CCc4ccccc43)c2)cc1	-6.4%	-18.6%	6.2%	11.2µM*	-7.3%
COc1ccc(NC(=O)C2CCC(CNS(=O)(=O)c3csc(C(N)=O)c3)CC2)cc1 (stereo not given)	.	i	23.7%	2.2%	1.4%

Screening results from PubChem BioAssay.
